ChEMBL document CHEMBL1961873, “Compounds: GSK PKIS; Assays: Nanosyn kinase panel” (2012)

Legend:
[1] = target: Sphingosine kinase 1 (Homo sapiens) (UniProt Q9NYA1); details: at 1 µM;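 further: mean SPHK1 inhibition value reported from the GSK PKIS kinase panel screen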
[2] = target: T1, Sphingosine kinase 2 (Homo sapiens) (UniProt Q9NRA0); details: at 0.1 µM
T1 sequence (whole entry): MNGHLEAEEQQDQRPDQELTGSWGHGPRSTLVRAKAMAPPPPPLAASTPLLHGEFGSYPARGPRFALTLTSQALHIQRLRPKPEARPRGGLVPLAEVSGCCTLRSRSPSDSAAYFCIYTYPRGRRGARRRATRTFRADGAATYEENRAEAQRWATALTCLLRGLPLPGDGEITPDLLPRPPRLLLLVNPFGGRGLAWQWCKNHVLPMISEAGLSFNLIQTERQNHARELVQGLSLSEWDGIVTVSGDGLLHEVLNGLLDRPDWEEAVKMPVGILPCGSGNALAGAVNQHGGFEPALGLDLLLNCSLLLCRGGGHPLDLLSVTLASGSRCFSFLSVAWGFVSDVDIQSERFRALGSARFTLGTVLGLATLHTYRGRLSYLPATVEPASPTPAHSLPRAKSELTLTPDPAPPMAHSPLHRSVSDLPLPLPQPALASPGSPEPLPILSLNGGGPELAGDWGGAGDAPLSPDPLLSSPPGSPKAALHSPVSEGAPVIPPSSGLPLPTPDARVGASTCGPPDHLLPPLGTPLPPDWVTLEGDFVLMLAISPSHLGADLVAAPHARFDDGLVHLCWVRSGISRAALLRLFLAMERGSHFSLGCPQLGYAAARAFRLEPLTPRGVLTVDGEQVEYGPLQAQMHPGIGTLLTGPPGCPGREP

[3] = target: T1, Sphingosine kinase 2 (Homo sapiens); details: at 1 µM
[4] = target: Casein kinase II subunit alpha (Homo sapiens) (UniProt P68400); details: at 0.1 µM
Chain of Casein kinase II subunit alpha (Homo sapiens) (P68400 whole entry, looked up): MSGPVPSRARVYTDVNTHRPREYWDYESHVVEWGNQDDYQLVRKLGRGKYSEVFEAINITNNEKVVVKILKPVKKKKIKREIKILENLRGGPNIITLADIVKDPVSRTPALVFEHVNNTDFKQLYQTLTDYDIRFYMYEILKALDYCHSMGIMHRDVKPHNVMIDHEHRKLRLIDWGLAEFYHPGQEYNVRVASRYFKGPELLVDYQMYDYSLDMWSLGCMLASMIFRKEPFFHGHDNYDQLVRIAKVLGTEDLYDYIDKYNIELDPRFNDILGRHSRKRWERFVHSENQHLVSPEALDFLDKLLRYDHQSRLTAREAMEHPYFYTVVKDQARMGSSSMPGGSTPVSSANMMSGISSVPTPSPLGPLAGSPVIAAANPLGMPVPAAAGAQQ

[5] = target: Casein kinase II subunit alpha (Homo sapiens) (UniProt P68400); details: at 1 µM
[6] = target: T2, Inhibitor of nuclear factor kappa-B kinase subunit alpha (Homo sapiens) (UniProt O15111); details: at 0.1 µM
T2 sequence (whole entry): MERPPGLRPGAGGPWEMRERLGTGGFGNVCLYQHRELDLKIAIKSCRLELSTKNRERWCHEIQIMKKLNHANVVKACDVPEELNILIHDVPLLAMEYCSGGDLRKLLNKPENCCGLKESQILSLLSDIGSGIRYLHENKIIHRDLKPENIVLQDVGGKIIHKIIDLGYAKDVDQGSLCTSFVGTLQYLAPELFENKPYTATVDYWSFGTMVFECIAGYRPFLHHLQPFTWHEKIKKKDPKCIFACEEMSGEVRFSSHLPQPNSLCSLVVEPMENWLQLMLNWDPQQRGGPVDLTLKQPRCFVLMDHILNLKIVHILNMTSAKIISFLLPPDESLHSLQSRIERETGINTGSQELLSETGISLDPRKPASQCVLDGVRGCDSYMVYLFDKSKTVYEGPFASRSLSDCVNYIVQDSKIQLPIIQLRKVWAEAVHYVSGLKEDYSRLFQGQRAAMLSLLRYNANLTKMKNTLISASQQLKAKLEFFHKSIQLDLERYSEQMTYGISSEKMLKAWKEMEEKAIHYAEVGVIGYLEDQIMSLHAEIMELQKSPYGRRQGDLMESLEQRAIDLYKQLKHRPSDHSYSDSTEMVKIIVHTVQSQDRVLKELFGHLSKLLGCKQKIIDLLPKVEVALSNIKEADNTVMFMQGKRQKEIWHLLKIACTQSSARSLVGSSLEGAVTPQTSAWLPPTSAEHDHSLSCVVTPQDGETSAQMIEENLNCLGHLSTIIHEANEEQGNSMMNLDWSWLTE

[7] = target: T2, Inhibitor of nuclear factor kappa-B kinase subunit alpha (Homo sapiens); details: at 1 µM
[8] = target: T3, Inhibitor of nuclear factor kappa-B kinase subunit beta (Homo sapiens) (UniProt O14920); details: at 0.1 µM
T3 sequence (whole entry): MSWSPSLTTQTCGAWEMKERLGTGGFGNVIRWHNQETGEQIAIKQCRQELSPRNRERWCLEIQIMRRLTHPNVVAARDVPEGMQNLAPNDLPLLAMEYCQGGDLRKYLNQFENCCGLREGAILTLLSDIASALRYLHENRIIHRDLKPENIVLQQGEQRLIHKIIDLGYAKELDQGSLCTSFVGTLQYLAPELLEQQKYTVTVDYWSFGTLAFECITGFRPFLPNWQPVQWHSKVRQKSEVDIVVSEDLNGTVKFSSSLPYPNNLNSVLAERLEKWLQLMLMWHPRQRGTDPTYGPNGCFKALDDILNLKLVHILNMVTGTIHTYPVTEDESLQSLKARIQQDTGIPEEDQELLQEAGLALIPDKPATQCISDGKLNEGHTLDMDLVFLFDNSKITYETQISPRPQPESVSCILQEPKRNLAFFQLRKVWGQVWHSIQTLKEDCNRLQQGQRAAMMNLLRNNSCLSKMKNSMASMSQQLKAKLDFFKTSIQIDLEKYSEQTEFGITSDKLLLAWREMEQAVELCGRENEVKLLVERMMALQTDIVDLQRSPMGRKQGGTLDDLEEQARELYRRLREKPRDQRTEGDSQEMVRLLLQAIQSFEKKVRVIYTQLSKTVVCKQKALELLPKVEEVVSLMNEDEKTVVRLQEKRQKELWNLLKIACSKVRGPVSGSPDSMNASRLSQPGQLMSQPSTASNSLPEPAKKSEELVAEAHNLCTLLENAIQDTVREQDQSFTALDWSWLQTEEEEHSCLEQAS

[9] = target: T3, Inhibitor of nuclear factor kappa-B kinase subunit beta (Homo sapiens); details: at 1 µM
[10] = target: T4, Inhibitor of nuclear factor kappa-B kinase subunit epsilon (Homo sapiens) (UniProt Q14164); details: at 0.1 µM;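 further: mean inhibition of IKKε reported, from the GSK PKIS dataset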
T4 sequence (whole entry): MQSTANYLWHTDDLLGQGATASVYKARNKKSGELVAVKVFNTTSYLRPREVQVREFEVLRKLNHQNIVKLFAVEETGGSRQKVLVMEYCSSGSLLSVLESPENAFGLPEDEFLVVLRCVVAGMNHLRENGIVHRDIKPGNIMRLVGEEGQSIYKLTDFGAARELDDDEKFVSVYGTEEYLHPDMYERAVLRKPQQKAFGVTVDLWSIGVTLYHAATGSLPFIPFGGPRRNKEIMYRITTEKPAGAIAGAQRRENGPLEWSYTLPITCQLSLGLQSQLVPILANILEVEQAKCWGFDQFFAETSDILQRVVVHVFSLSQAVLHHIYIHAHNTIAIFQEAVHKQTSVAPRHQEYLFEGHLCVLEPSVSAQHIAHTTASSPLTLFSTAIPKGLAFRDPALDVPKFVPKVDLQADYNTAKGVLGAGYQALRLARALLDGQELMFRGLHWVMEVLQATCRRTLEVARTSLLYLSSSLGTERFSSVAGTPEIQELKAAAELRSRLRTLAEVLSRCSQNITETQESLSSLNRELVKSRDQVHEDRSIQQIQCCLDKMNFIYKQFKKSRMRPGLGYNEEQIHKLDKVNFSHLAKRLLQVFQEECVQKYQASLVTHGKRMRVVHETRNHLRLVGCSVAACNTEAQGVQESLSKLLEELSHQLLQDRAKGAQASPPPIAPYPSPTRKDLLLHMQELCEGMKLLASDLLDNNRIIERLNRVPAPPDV

Chain of Sphingosine kinase 1 (Homo sapiens) (Q9NYA1 whole entry): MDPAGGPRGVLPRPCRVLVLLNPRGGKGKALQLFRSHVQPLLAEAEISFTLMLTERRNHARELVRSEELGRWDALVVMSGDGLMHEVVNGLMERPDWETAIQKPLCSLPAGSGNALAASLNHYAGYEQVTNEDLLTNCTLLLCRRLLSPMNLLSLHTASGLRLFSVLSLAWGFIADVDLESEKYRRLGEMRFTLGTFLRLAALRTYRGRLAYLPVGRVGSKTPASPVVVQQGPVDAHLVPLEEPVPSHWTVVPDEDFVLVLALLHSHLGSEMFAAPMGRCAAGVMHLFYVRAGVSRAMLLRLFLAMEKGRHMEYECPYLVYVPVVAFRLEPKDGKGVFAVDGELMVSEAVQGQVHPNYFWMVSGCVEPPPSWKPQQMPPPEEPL

NS(=O)(=O)c1cccc(N/C=C2\C(=O)Nc3ccccc32)c1
inhibition [1]: -0.2%
inhibition [2]: 0.81%
inhibition [3]: 0.83%
inhibition [4]: 2.24%
inhibition [5]: 3.93%
inhibition [6]: 4.81%
inhibition [7]: 3.57%
inhibition [8]: 6.37%
inhibition [9]: 4.39%
inhibition [10]: 6.35%

COc1cc(N2CCN(C(C)C)CC2)ccc1Nc1nc(Nc2cccc(F)c2C(=O)O)c2cc[nH]c2n1
inhibition [1]: -1.68%
inhibition [2]: -0.64%
inhibition [3]: -0.33%
inhibition [4]: 6.3%
inhibition [5]: 22.4%
inhibition [6]: 4.18%
inhibition [7]: 3.93%
inhibition [8]: 6.66%
inhibition [9]: 8.91%
inhibition [10]: 5.22%

CCOc1ccc2c(-c3ccnc(Nc4cc(OC)cc(C(F)(F)F)c4)n3)cnn2n1
inhibition [1]: 1.71%
inhibition [2]: 4.25%
inhibition [3]: 0%
inhibition [4]: 4.76%
inhibition [5]: 15.3%
inhibition [6]: -1.77%
inhibition [7]: 4.02%
inhibition [8]: -0.06%
inhibition [9]: -2.55%
inhibition [10]: 2.74%

CNC(=O)c1ncccc1Nc1nc(Nc2cc3c(cc2OC)CCCN3C(=O)CN(C)C)nc2[nH]ccc12
inhibition [1]: -0.03%
inhibition [2]: -0.11%
inhibition [3]: -1.01%
inhibition [4]: 6.76%
inhibition [5]: 22.8%
inhibition [6]: 12.9%
inhibition [7]: 7.49%
inhibition [8]: 2.85%
inhibition [9]: -0.65%
inhibition [10]: 5.04%
